# From PubChem
# DRD3 antagonist: qHTS of D3 Dopamine Receptor Antagonist: qHTS; D(3) dopamine receptor (Homo sapiens), P35462; 360,000 tested, 2.5% active; max response, negative = inhibition, %; D3R cells, DiscoveRx beta-arrestin luminescence, antagonist mode; hits give low values; in the data active = max response below about -50%; inconclusive = no clear call, values can overlap the other calls; also: % is scaled to controls: 0 for no effect and ±100 for the full control effect
# Target sequence (P35462 whole entry, looked up): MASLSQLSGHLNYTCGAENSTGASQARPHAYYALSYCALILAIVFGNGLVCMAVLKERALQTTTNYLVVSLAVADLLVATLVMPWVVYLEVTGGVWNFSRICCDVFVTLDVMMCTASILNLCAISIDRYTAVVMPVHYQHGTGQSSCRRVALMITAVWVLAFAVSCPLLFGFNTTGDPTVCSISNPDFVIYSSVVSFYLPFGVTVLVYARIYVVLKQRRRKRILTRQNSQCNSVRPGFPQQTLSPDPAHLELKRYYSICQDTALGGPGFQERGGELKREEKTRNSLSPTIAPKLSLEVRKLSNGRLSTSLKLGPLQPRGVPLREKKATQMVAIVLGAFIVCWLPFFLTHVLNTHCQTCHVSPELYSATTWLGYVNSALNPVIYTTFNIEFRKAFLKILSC
#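 Cells expressing the human receptor were seeded at 1500 cells/well, incubated overnight at 37 degrees C in 5% CO2, then exposed to library compounds with dopamine controls for 90 minutes at 37 degrees C before luminescent detection.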
# GLP-1R inv ag: qHTS of GLP-1 Receptor Inverse Agonists (Inhibition Mode) | Glucagon-like peptide 1 receptor (Homo sapiens), P43220 | HEK293 GLP-1R CRE-luciferase, luminescence, 24 h; GLP-1R form is constitutively active | Potency, µM (highest dose often 38.3 µM), without a hit: at the top dose activity change, negative = inhibition, actives largely listed as inhibitors | 410,000 tested, 1.6% active; also: potency is read from the fitted curve at half-maximal effect; % is scaled to controls: 0 for no effect and ±100 for the full control effect; nearly all actives have a fitted effect of over 55% in size
#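 HEK293 cells stably co-expressing a cAMP-responsive luciferase reporter and constitutively active GLP-1R were seeded, incubated 12 h, then exposed to compounds for 24 h at 37 C. Luminescence was read 12 min after detection reagent; inverse agonists lower signal.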
# ClpP mod: qHTS Assay for Activators of ClpP. 340,000 tested, 1.9% active. Potency, µM (top dose mostly 57.5 µM), without a hit: at the top dose activity change, negative = active. purified B. subtilis ClpP, FRET peptide cleavage, 20 min. AID 651965, 2013; active = well fitted falling curve with a large enough effect; inconclusive = small, poorly fitted or top-dose-only effect; inactive = no such curve, though single readings can be large or run the other way; also: potency is read from the fitted curve at half-maximal effect; the source files actives as falling curves though it sought activators and does not explain the sign; nearly all actives have a fitted effect of over 65% in size
# Target sequence (P80244 whole entry, looked up): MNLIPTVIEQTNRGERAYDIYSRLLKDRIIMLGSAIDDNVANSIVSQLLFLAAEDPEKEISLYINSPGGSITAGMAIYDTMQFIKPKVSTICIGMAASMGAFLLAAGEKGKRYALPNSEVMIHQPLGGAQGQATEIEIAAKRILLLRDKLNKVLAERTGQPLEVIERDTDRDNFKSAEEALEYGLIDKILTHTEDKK
#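 Purified B. subtilis ClpP, 10 microg/mL final in Tris/HCl pH8 with KCl, BSA, glycerol and Tween-20, cleaved an Abz/nitrotyrosine-quenched decapeptide. Fluorescence (ex 320, em 430) was read at 0 and 20 min at room temperature. Delta was normalized to 5.8 microM ADEP and DMSO/no-enzyme controls.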
# GLP1R ag: qHTS of GLP-1 Receptor Agonists | Glucagon-like peptide 1 receptor (Homo sapiens), P43220 | 380,000 tested, 0.007% active | HEK293 GLP-1R CRE-luciferase, luminescence, 4-6 h; cells express a hypersensitive GLP-1R form | Potency, µM (titrated, usually from 45.6 µM), without a hit: at the top dose activation, hits mostly activators | AID 624172, 2012; also: potency is read from the fitted curve at half-maximal effect; % of control where 0% means no effect
# D3 ag: qHTS of D3 Dopamine Receptor Agonist: qHTS | D(3) dopamine receptor (Homo sapiens), P35462 | D3R DiscoveRx beta-arrestin cells, luminescence, 90 min | max activation, % | 410,000 tested, 0.58% active | AID 652048, 2013; in the data active = max activation above about 30%; also: 0% is about no effect
#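 Cells at 1500/well, incubated overnight, then treated with pinned compounds (dopamine as control) for 90 min at 37 degrees C. DiscoveRx reagent added for 30 - 60 minutes at room temperature; luminescence read.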
# HEK293 tox: qHTS of GLP-1 Receptor Inverse Agonists: Cytotox Screen | HEK293 cAMP-luciferase reporter cells, luminescence, 24 h | Potency, µM (series often up to 38.3 µM), for the others: at the top dose activity change, negative = inhibition, most hits filed as inhibitors | 410,000 tested, 0.13% active | AID 624418, 2012;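 also: loss of luciferase light is scored as toxicity; potency is read from the fitted curve at half-maximal effect; % is scaled to controls: 0 for no effect and ±100 for the full control effect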
#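 Cells in DMEM/10% Nu serum/1% pen-strep, 1536-well format. Pre-incubated 12 h, dosed with 23 nL compound, incubated a further 24 h. Luciferase detection, 12 min at room temp, luminescence.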
# * marks the source's active call; other numbers are inactive results; i = inactive; u = inconclusive; x = no result given; ! = not confirmed by another sample; [ ] = remark or other dose. Only some compounds are listed: those with a hit (about 5.7% of all), similar ones and a draw of the others. Unless noted, calls follow the shape of the dose curve; as a rule, active = well fitted curve in the direction sought with a large enough effect; inconclusive = small, poorly fitted or top-dose-only effect, or another doubt; inactive = no such curve, though single readings can be large; an effect the other way counts as inactive or inconclusive.
SMILES,DRD3 antagonist,GLP-1R inv ag,ClpP mod,GLP1R ag,D3 ag,HEK293 tox
NC(=O)CCn1c2ccccc2c2ccccc21,-1,-12%,x,4%,2,-8%
CCOc1ccc(NC(=O)CN(C)S(=O)(=O)c2ccc3c(c2)c(=O)n(C)c(=O)n3C)cc1,x,12%,-3%,1%,0,1%
CC1(OC(=O)C2CCCC2)C(=O)C=C2C=C(c3ccsc3)N(C3CC3)C=C2C1=O (stereo not given),-64*,-5%,-3%,6%,0,-26%
Cc1ccc(S(=O)(=O)/N=C2/C=C(Sc3ncn[nH]3)C(=O)c3ccccc32)cc1,-104*,i,16%,-36%,-22,u
COc1ccc(NC2=Nc3ccccc3N3C2=Nc2c(c(C)nn2-c2ccc(C)cc2)C3c2cccnc2)cc1 (stereo not given),15,13%,2%,0%,5,-10%
O=C(COc1ccc(/C=N/NS(=O)(=O)c2ccccc2)cc1)Nc1cccc(Cl)c1,-4,10µM*,1%,0%,3,-16%
COc1c(Cl)cc(C(=O)Nc2cccc(-c3nc4ccccc4[nH]3)c2)cc1Cl,x,7.9µM*,u,x,15,u
CCCC[n+]1ccn(C2=C([O-])c3ccccc3C(=O)/C2=N\S(=O)(=O)c2ccc(Br)cc2)c1,-18,23%,-3%,0%,8,-17%
C[C@@H]1CN([C@@H](C)CO)S(=O)(=O)c2ccc(/C=C/c3ccccc3)cc2O[C@@H]1CN(C)Cc1ccc(C(=O)O)cc1,9,42%,-23%,28%,38*,0%
COc1cc(NC(=O)c2cc(-c3cc(F)ccc3OC(C)C)n[nH]2)cc(OC)c1OC,59,u,-4%,-6%,4,-21%
CCc1ccc(S(=O)(=O)c2cn(Cc3ccccc3)c3cc(N4CCCC4)c(F)cc3c2=O)cc1,x,5%,2.8µM*,x,9,6%
Cc1ccc(S(=O)(=O)Cn2nnnc2C(C(C)C)N2CCN(Cc3ccco3)CC2)cc1 (stereo not given),-59*,u,0%,-1%,-31,-6%
CCOc1ccccc1OCC(=O)Nc1ccc(Cl)cc1Cl,9,12%,0%,0%,0,23%
NC(=O)c1ccc(NC(=O)COC(=O)CCC2CCCC2)cc1,22,4%,1%,-1%,3,3%
CCOC(=O)c1ccc(NC(=S)Nc2cccc(C)n2)cc1,0,0%,0%,8%,13,1.3µM*
Cc1ccccc1OCC(O)CN(Cc1ccccc1O)C1CCCCC1 (stereo not given),0,11µM*,x,4%,-8,u
Cc1onc(-c2c(Cl)cccc2Cl)c1/C(N)=N/OC(=O)C(C)(C)C,-12,u,0%,3%,36*,2%
CCN(CC)S(=O)(=O)c1ccc2c(c1)nc(CN(C)C(=O)Nc1ccc(C)c(F)c1)n2C,x,-15%,1%,x,-30,2%
COc1ccc(C(=O)NCC(c2cccs2)S(=O)(=O)c2cccs2)cc1 (stereo not given),x,-20%,-12%,x,5,-11%
COc1cc2c(cc1NCc1ccc3c(c1)OCO3)oc1ccccc12,17,-1%,25µM*,3%,3,-13%
CCCCOc1ccccc1C(=O)Nc1nonc1-c1ccccc1,x,u,-9%,x,35*,2%
CCOC(=O)CCc1c(C)c2cc3c(c(C)c2oc1=O)OCN(CCc1ccccc1OC)C3,x,-13%,4%,x,-34,i
O=C(CCN1C(=O)C2C3C=CC(C4CC34)C2C1=O)Oc1cccc2cccnc12 (stereo not given),-68*,u,1%,0%,-52,u
COC(=O)C1CCN(Cc2nnc(-c3ccccc3)o2)CC1,19,12%,x,24%,81*,-3%
Cc1ccc2nc(-c3ccc(Cl)c(NC(=O)COc4cccc(C)c4C)c3)oc2c1,x,1%,-16%,x,8,7%
SMILES,DRD3 antagonist,GLP-1R inv ag,ClpP mod,GLP1R ag,D3 ag,HEK293 tox
CCOC(=O)c1ccc(NC(=O)CSc2c(C(C)C)cnc3c2c(=O)n(C)c(=O)n3C)cc1,x,8%,-2%,x,-4,5%
CC(Oc1ccc(Br)cc1)C(=O)Nc1ccc(S(=O)(=O)N(C)C2CCN(C)CC2)cc1 (stereo not given),-27,2.8µM*,1%,-4%,-7,-12%
COc1ccc2cc(/C=N/O)c(Cl)nc2c1,-7,-12%[0.307 µM],-8%,-3%,5,-6%[0.307 µM]
CC(C)c1ccc(NC(=S)NC2CCN(Cc3ccccc3)CC2)cc1,u,0%,2%,-26%,-21,u
O=C1CC(c2ccco2)CC(O)=C1C=Nc1ccccc1-c1ccccc1 (stereo not given),-105*,u,x,17%,-14,-3%
Cc1cccc(Cn2nnc3c(=O)[nH]c(C4CCN(C(=O)c5ccc(F)cc5)CC4)nc32)c1,x,13%,1%,x,-8,-10%
CCC(CC)C(=O)Nc1nnc(SCc2cc(=O)n3cccc(C)c3n2)s1,x,4%,-13%,x,62*,-7%
Cc1cc(C)c(S(=O)(=O)NCC(c2ccco2)S(=O)(=O)c2cccs2)c(C)c1 (stereo not given),x,u,0%,x,5,-15%
CCC(=O)c1ccc(OCC(=O)Nc2nc(-c3cccnc3)cs2)cc1,16,0%,32µM*,-27%,6,5%
O=C(COc1ccc(Br)cc1Cl)NC(=O)NC1CCCC1,-2,3.5µM*,1%,12%,-3,0%
COc1ccc(-c2nc(C#N)c(NCCN(C)C)o2)cc1,-61*,3%,5%,6%,-8,5%
c1ccc(NC2=NCCN2CCCC2CCCC2)cc1,u,u,-2%,1%,-63,-28%
CCOC(=O)c1cc2c(ccn2C)n1CC(=O)Nc1ccc(F)cc1,-20,-26%,-25%,2%,5,-3%
CC(=O)c1ccc(Nc2nc3ccccc3nc2-n2nc(C)cc2C)cc1,x,3%,-11%,x,9,1%
CC(=O)c1sc(NC(=O)CCS(=O)(=O)c2ccc(C)cc2)nc1C,-12,u,-5%,-9%,0,10µM*
O=C(NCc1cccnc1)c1nn(-c2ccc(F)cc2)nc1CO,x,17%,25µM*,x,-8,0%
CCC(C)Sc1ccc(-c2nc3cc(C)ccn3c2NC2CCCCC2)cc1 (stereo not given),u,10µM*!,5%,0%,2,6%
N#CC(C(=O)NCCc1ccccc1)c1nc2ccccc2nc1N1CCCCC1 (stereo not given),-4,12%,-3%,3%,0,95%
COC(=O)c1cnc(N2CCN(c3ccc(OC)cc3)CC2)c2ccccc12,x,10%,-6%,x,10,2%
